A short description of test [1]: antimalarial activity against Dd2 strain (AID 2302;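 active = growth inhibition above 50% at the single 2 µM test dose, taken to imply half-maximal potency below 2 µM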;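 note: 0% = DMSO untreated growth and 100% = chloroquine plus artemisinin killed control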). Conditions: P. falciparum Dd2 in RBCs, LDH growth readout, 72 h; at 2 µM; hits give high values.
Test [2] in a line: HepG2 cytotoxicity, primary screen, cytotoxicity control for P. falciparum antimalarial project, cell-based, ATP luminescence (AID 2303;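 active = inhibition above 50%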;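 note: 0% = DMSO wells and 100% = digitonin-killed cells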). Conditions: HepG2 viability, 24-48 h, at 10 µM, hits give high values.
Test [3] has as its target L-lactate dehydrogenase (Plasmodium falciparum (isolate CDC / Honduras)) (UniProt Q27743). In words: PfLDH activity inhibition – cell lysate, 3D7 strain, counter-screen for P. falciparum growth inhibition project (AID 2304).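 Note: 0% = vehicle and 100% = reference inhibitor.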 The settings on record: P. falciparum 3D7 crude extract, LDH APAD/NBT absorbance; at 2 µM; hits give high values.
Test [4] can be described thus: inhibition of 3D7 malaria parasite growth – strain 3D7 (AID 2306).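 Note: 0% = DMSO wells and 100% = chloroquine plus artemisinin control wells.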 The settings on record: P. falciparum 3D7 erythrocytic growth, LDH absorbance, 72 h; at 2 µM; hits give high values.
Test [5] addresses Calcium-dependent protein kinase 1 (Plasmodium falciparum (isolate 3D7)) (UniProt P62344). Briefly: PfCDPK1 kinase inhibitors, biochemical, TCAMS library (AID 1159585; cut-off not given, nearly all actives have IC50 up to about 0.98 µM;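 note: inhibitors leave more ATP so luminescence rises with inhibition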). The settings on record: recombinant PfCDPK1, Kinase-Glo ATP depletion luminescence. (In general: In Kinase-Glo more light means more ATP remaining.)
Test [6] has as its target Plasmodium falciparum protein kinase 6 (PK6, PF3D7_1337100) (UniProt Q8IDW1). In words: PfPK6 kinase inhibitors, biochemical, TCAMS library (AID 1159586). The settings on record: recombinant PfPK6, Kinase-Glo ATP depletion luminescence.
The target of test [7] is Protein kinase 7 (PK7), Plasmodium falciparum 3D7 (PF3D7_0213400) (UniProt Q7YTF7). In words: inhibition of Plasmodium PK7 catalytic activity – biochemical, TCAMS antimalarial set, Kinase-Glo luminescence (AID 1159587). The settings on record: recombinant PfPK7, Kinase-Glo ATP depletion luminescence.
Chain of Protein kinase 7 (PK7), Plasmodium falciparum 3D7 (PF3D7_0213400) (Q7YTF7 1-343): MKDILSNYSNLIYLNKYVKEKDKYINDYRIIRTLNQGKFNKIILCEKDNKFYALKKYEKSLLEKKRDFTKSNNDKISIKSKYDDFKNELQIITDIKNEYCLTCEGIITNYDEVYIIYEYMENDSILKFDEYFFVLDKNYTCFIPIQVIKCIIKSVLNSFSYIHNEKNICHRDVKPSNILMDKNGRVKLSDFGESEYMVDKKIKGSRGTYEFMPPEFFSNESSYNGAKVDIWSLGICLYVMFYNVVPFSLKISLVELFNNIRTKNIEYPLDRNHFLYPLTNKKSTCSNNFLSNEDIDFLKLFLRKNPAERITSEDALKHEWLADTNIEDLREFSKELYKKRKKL
The target of test [8] is Calcium-dependent protein kinase 4 (Plasmodium falciparum (isolate 3D7)) (UniProt Q8IBS5). In words: PfCDPK4 kinase inhibitors, biochemical, TCAMS library (AID 1159588; cut-off not given, nearly all actives have IC50 up to about 0.91 µM). Conditions: recombinant PfCDPK4, Kinase-Glo ATP depletion luminescence.
Chain of Calcium-dependent protein kinase 4 (Plasmodium falciparum (isolate 3D7)) (Q8IBS5 whole entry, looked up): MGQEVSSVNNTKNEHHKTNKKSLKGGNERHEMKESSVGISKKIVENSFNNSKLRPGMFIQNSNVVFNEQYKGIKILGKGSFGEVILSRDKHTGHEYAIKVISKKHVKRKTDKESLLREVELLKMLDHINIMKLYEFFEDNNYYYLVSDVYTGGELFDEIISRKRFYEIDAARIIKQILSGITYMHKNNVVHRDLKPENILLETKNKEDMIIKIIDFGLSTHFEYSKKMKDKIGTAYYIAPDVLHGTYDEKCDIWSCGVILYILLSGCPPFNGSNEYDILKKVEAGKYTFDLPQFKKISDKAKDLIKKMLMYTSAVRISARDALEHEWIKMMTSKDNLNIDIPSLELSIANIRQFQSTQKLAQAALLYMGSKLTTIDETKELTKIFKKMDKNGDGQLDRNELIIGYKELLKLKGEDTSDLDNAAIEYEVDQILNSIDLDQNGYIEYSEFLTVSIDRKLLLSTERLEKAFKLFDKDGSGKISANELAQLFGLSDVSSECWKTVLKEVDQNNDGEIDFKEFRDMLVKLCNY

For orientation: inhibition means the relative decrease from the control value, in per cent.

The structures appear in SMILES notation. Values without a mark were called inactive. For part of these data: Results with a measured potency or affinity are listed apart. Active and inactive are the calls of the source. Unless noted, the rule behind the calls is not given here.

Chain of Calcium-dependent protein kinase 1 (Plasmodium falciparum (isolate 3D7)) (P62344 whole entry, looked up): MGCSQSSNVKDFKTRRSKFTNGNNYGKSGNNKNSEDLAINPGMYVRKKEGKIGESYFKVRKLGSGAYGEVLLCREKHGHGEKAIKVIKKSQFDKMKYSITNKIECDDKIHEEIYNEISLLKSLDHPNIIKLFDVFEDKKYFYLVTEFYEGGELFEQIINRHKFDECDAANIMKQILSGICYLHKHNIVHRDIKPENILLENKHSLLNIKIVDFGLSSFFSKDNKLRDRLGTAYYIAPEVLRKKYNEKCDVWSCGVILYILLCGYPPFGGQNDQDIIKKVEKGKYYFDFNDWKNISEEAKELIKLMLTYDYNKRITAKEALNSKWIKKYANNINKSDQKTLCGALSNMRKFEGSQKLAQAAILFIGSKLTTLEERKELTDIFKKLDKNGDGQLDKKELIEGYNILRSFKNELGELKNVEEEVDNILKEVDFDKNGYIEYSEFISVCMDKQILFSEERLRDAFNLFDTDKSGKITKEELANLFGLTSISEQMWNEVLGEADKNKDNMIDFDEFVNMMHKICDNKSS
Chain of Plasmodium falciparum protein kinase 6 (PK6, PF3D7_1337100) (Q8IDW1 1-305): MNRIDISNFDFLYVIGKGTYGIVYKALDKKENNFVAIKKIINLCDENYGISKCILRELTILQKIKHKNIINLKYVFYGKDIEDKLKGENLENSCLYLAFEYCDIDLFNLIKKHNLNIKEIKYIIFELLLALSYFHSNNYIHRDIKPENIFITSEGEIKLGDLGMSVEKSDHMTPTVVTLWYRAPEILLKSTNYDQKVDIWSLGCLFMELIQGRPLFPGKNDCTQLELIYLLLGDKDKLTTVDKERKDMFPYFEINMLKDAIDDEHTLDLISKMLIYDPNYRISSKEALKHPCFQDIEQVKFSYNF
Chain of L-lactate dehydrogenase (Plasmodium falciparum (isolate CDC / Honduras)) (Q27743 whole entry, looked up): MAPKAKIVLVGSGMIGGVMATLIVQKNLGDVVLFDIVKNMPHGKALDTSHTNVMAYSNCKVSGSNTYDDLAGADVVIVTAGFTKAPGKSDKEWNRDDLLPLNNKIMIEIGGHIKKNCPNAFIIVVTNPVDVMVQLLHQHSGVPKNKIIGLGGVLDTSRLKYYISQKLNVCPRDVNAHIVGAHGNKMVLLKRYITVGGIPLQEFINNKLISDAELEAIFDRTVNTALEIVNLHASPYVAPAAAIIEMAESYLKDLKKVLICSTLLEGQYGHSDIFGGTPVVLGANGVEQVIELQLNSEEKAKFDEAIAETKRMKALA

`CO/C(=C\C=C\c1cc2cc(Cl)ccc2[nH]1)C(=O)NCCCN1CCN(c2cc(Cl)ccc2OC)CC1`: the growth inhibition is 21% in test [1] and 97% (active) in test [4]. The inhibition in test [2] was 41%; in test [3], -2%. The outcome in test [5], in test [6], in test [7] and in test [8] was inactive.
On to `CCN=C1NC2=C(CC(C(C)(C)C)CC2)C2(CCC(C(C)(C)C)CC2)S1` (centres undefined), for which the growth inhibition in test [1] and in test [4] was 99% (active) throughout. The inhibition in test [2] is 40%; in test [3], 4%. The result in test [5], in test [6], in test [7] and in test [8] was inactive.
For `CCCCOc1cc2[nH]cc(C(=O)OCC)c(=O)c2cc1OCCCC`, the growth inhibition in test [1] is 96% (active); in test [4], 97% (active). In addition, the inhibition in test [2] was -9%; in test [3], -2%. Further, the outcome in test [5], in test [6], in test [7] and in test [8] was inactive.
As to `CC(=O)c1ccccc1C(=O)N1CCOc2ccc(C(O)C(c3ccccc3)c3ccccc3)cc2C1` (centres undefined), the growth inhibition was 98% (active) in test [1] and 96% (active) in test [4]. For the same compound, the values for the inhibition in test [2] and in test [3] were 10% and 3%, respectively. Besides, the outcome in test [5], in test [6], in test [7] and in test [8] was inactive.
With `Cc1cccc2[nH]c(-c3cccc(-c4cccc(NC(=O)NCc5cccc(F)c5)c4)c3)nc12`, the results for the growth inhibition in test [1] and in test [4] were 32% and 98% (active), respectively. The inhibition in test [2] is 11%; in test [3], -2%. In addition, the outcome in test [5], in test [6], in test [7] and in test [8] was inactive.
Consider `Cc1cccc(CN2CCC(Oc3ccc(NC(=O)c4cccs4)cc3Cl)CC2)n1`, for which the results for the growth inhibition in test [1] and in test [4] were 88% (active) and 86% (active), respectively. The inhibition in test [2] was 27%; in test [3] it was 7%. Further, the result in test [5], in test [6], in test [7] and in test [8] was inactive.
Regarding `CNC(=O)COC(=O)c1c2c(nc3ccccc13)C(=Cc1ccc3c(c1)OCO3)CCC2`, the growth inhibition is 36% in test [1] and 83% (active) in test [4]. Besides, the inhibition in test [2] was 7%; in test [3], -2%. Moreover, the outcome in test [5], in test [6], in test [7] and in test [8] was inactive.
Consider `Nc1n[nH]c(-c2ccccc2Nc2ccnc3cc(-c4nccs4)ccc23)n1`, for which the growth inhibition in test [1] was 94% (active); in test [4], 100% (active). In addition, the inhibition is 98% (active) in test [2] and -2% in test [3]. Besides, the result in test [5], in test [6], in test [7] and in test [8] was inactive.
As to `CCc1c(CCNCCCCCNCCc2ccc(OC)c(OC)c2CC)ccc(OC)c1OC`, the growth inhibition in test [1] was 1%; in test [4], 101% (active). For the same compound, the inhibition in test [2] is 59% (active); in test [3], -1%. Also, the result in test [5], in test [6], in test [7] and in test [8] was inactive.
For the compound `CCCN(CCC)CCCNc1ccc(C(=O)Nc2ccc(C)c(F)c2)cc1[N+](=O)[O-]`, the growth inhibition in test [1] was 94% (active); in test [4], 100% (active). The inhibition in test [2] was 33%; in test [3], 3%. Besides, the result in test [5], in test [6], in test [7] and in test [8] was inactive.
For the compound `CCNc1cc(C(=O)N[C@@H](Cc2ccccc2)[C@H](O)CNC(C)(C)CC(C)(C)C)c(F)c(N2CCCCS2(=O)=O)c1`, the growth inhibition in test [1] was 63% (active); in test [4], 94% (active). Also, the inhibition was 8% in test [2] and -1% in test [3]. In addition, the outcome in test [5], in test [6], in test [7] and in test [8] was inactive.
Take `COc1ccccc1-c1cccc2c(NC(=O)Nc3ccc4nccc(N5CCN(C)CC5)c4c3)ccnc12`: the growth inhibition in test [1] is 34%; in test [4], 94% (active). Also, the values for the inhibition in test [2] and in test [3] were 3% and 5%, respectively. Besides, the outcome in test [5], in test [6], in test [7] and in test [8] was inactive.
In the case of `Cc1ccc(C2CC(c3cccs3)=NN2C(=O)c2ccc(Br)o2)cc1` (centres undefined), the results for the growth inhibition in test [1] and in test [4] were 69% (active) and 99% (active), respectively. Also, the figures for the inhibition in test [2] and in test [3] were 11% and 0%, respectively. For the same compound, the result in test [5], in test [6], in test [7] and in test [8] was inactive.
`COc1ccc2nc(C)cc(NN=Cc3cccc(Cl)c3)c2c1`: the growth inhibition in test [1] is 100% (active); in test [4], 101% (active). Also, the inhibition is 13% in test [2] and 7% in test [3]. The result in test [5], in test [6], in test [7] and in test [8] was inactive.
As to `CC(CN1CCN(C)CC1)C(=O)Nc1ccc(-c2ccc(-c3nc4ccc(F)cc4[nH]3)cc2)cc1` (centres undefined), the values for the growth inhibition in test [1] and in test [4] were 87% (active) and 101% (active), respectively. Moreover, the inhibition in test [2] is 19%; in test [3], -5%. Further, the outcome in test [5], in test [6], in test [7] and in test [8] was inactive.
Consider `c1ccc(C2CCC(N3CCC(N4CCN(c5ccccc5)CC4)CC3)CC2)cc1` (centres undefined), for which the growth inhibition in test [1] is 34%; in test [4], 97% (active). In addition, the inhibition is 6% in test [2] and -3% in test [3]. Further, the result in test [5], in test [6], in test [7] and in test [8] was inactive.
For `CC(C)CNCc1cccc(-c2cccc(CN(CCN(C)C)C(=O)Nc3ccccc3)c2)c1`, the growth inhibition in test [1] is 62% (active); in test [4] it was 99% (active). Further, the inhibition in test [2] was 34%; in test [3], 4%. In addition, the result in test [5], in test [6], in test [7] and in test [8] was inactive.
Regarding `Cc1cccc2[nH]c(-c3ccc(-c4ccc(CN5CC(C)OC(C)C5)cc4)cc3)nc12` (centres undefined), the results for the growth inhibition in test [1] and in test [4] were 96% (active) and 97% (active), respectively. The inhibition in test [2] was 37%; in test [3], 3%. For the same compound, the outcome in test [5], in test [6], in test [7] and in test [8] was inactive.
